The values below come from PubChem BioAssay (Tox21).

A number with no mark means an inactive call. Active and inactive are the calls of the source. The call rests on the fitted dose curve; in most records, active means well fitted curve in the direction sought with a large enough effect in the repeat runs; inconclusive means weak or mixed curves; inactive means flat fitted curve, though single readings scatter.
On the % scale 0 is the no-effect control and ±100 the full control effect.

A short description of this assay: qHTS assay to test for compound auto fluorescence at 460 nm (blue) in HepG2 cell free culture (AID 720685). Conditions: Cell-free culture medium, blue autofluorescence 405/460 nm; series mostly up to 91.3 µM; fluorescence, % of fluorescent control: at the top concentration. From the text: U.S. Tox21 Program National Center for Advancing Translational Sciences [NCATS] NIH Chemical Genomics Center [NCGC] U.S. Environmental Protection Agency [EPA] National Institutes of Environmental Health Sciences [NIEHS] National Toxicology Program [NTP] U.S. Food and Drug Administration [FDA] Tox21 Assay Overview: Compound auto fluorescence often interferes with screening of the compound library against various biological targets and signaling pathways. Some of these compounds may have fluorophoric properties. Such properties may interfere with the assay outputs resulting in false positives and/or negatives. To decrease such complications and ensure the compound activities are relevant in terms of biological response, the Tox21 10K compound library was screened for auto fluorescence. From the fluorophores used as reporter signals in our screening assays, the auto fluorescence equivalencies of compounds against three fluorophores have been evaluated: Triamterene, Fluorescein and Rose Bengal sodium for blue, green and red fluorescence, respectively. The fluorescence intensities were measured using Excitation/Emission wavelengths at 405/460nm, 485/535nm and 540/590nm for blue, green and red labels, respectively. This assay includes the blue fluorescence data.
Tox21 Assay Protocol Summary: 5 uL of culture medium (MEM containing 10% FBS) per well was dispensed into black wall/clear bottom 1536-well plates using a Multidrop Combi Dispenser (ThermoFisher Scientific, Waltham, MA). After 23 nL compound or DMSO vehicle was transferred into assay plate by a pintool work station (Kalypsys, San Diego, CA), fluorescence intensities in the assay plates were measured by an Envision (PerkinElmer, Shelton, CT) plate reader using three labels for measuring blue, green and red fluorescence at […] 460, 535 and 590nm respectively.
For `N#Cc1ccccc1`, the call was inactive.

Turning to `CC(=O)CCC=C(C)C`, the call was inactive.

Regarding `CCOCCOCCOCCO`, the compound was classed as inactive.

In the case of `CC1(C)CC(N)CC(C)(CN)C1` (stereo not given), the compound was called inactive.

`NCCNCCN`: the outcome was inactive.

Turning to `C=Cc1ccc(C)cc1`, the call was inactive.

As for `OC1C(O)C(O)C(O)C(O)C1O` (stereo not given), the compound was classed as inactive.

As for `CCc1ccccc1CC`, the outcome was inactive.

`CCNc1cccc(C)c1`: the call was inactive.

In the case of `COc1ccc(C)cc1N`, the result was inactive.

On to `CC(=O)OC1CC(C)OC(C)O1` (stereo not given), for which the compound was classed as inactive.

As to `CCCCCC(=O)O`, the result was inactive.

On to `NCCN1CCNCC1`, for which the outcome was inactive.

With `CNC(=O)Oc1ccc2c(c1)[C@]1(C)CCN(C)[C@@H]1N2C`, the compound was classed as inactive.

For `CCCCCCC=O`, the compound was called inactive.

In the case of `O=C(O)Cn1c(=O)n(Cc2ccc(Br)cc2F)c(=O)c2ccc(Cl)cc21`, the “fluorescence, % of fluorescent control” value was 0.0284%.

For `CC(=O)c1ccc(O)cc1`, the compound was classed as inactive.

In the case of `C=C(C)[C@H]1CC=C(C)C(=O)C1`, the compound was called inactive.

Take `CN(C)CCOC(=O)COc1ccc(Cl)cc1`: the outcome was inactive.

For `O=C(O)c1ccc(C(=O)O)c(C(=O)O)c1`, the result was inactive.

As to `CCNc1ccccc1`, the call was inactive.

Regarding `COc1ccccc1OCC(O)CO` (stereo not given), the outcome was inactive.

Consider `CCOCC(=O)O`, for which the outcome was inactive.

For `CCCCCCCC=O`, the outcome was inactive.

`COC(=O)CCCC(=O)OC`: the compound was classed as inactive.

With `CC(C)OC(=O)COc1ccc(Cl)cc1Cl`, the compound was called inactive.

With `CC(CCO)CC(C)(C)C` (stereo not given), the outcome was inactive.

Regarding `OCc1cccc(Oc2ccccc2)c1`, the call was inactive.

`CCCCCCO`: the compound was called inactive.

As for `C[Si]1(C)O[Si](C)(C)O[Si](C)(C)O[Si](C)(C)O1`, the outcome was inactive.

On to `O=C1c2ccccc2CCc2ccccc21`, for which the “fluorescence, % of fluorescent control” value was 0.0154% [at 95.7 µM].

As for `CC(C)CC(C)O` (stereo not given), the compound was classed as inactive.

Take `CC(C)(Oc1ccc(CCNC(=O)c2ccc(Cl)cc2)cc1)C(=O)O`: the compound was called inactive.

With `CCOC(=O)n1ccn(C)c1=S`, the outcome was inactive.

Turning to `CC(C)c1cccc(C(C)C)c1`, the outcome was inactive.

As for `CCCCC(C=O)CC` (stereo not given), the call was inactive.

In the case of `C=CC(=O)OCCC(=O)O`, the compound was called inactive.

`CN/C(=C\[N+](=O)[O-])NCCSCc1csc(CN(C)C)n1`: the outcome was inactive.

Take `Cc1ccc([N+](=O)[O-])cc1S(=O)(=O)O`: the outcome was inactive.

As for `CC(O)CC(C)(C)O` (stereo not given), the outcome was inactive.
